Among all 48,000 compounds or so, about 13,000 (27%) showed an effect of 50% or more. The list shows a part of the results.
test system: Wolbachia pipientis; assay: Anti-Wolbachia Cell-Based Screen; assay type: functional; parameters: scale not given: in the data most compounds retested in dose-response had high values; details: 5 µM

| Structure (SMILES) | Percent Effect [%] |
| --- | --- |
| CN1[C@@H](C(=O)NCC2CC2)C[C@H]2CN(Cc3cccc(C#N)c3)C[C@H]21.O=C(O)C(F)(F)F.O=C(O)C(F)(F)F | 99.16 |
| CC(C)(C)N1CC(C(=O)NCc2noc(Cc3ccccc3)n2)CC1=O (centres undefined) | -0.1463 |
| Cc1nc(C)c(C(=O)N2CCc3[nH]nc(COc4ccccc4)c3C2)s1 | 5.403 |
| CCOCCCNC(=O)c1nc2c(s1)CCCN2c1ccc(C)nn1.O=C(O)C(F)(F)F | -5.598 |
| CCc1nccn1-c1cncc(C2CCCN2Cc2ccccc2)n1 (centres undefined) | 119.3 |
| CC(=O)N1CCN(C(=O)Nc2ccccc2)CC2(CC(=O)N(C)C2)C1 (centres undefined) | -20.73 |
| Fc1cnc(N2CC[C@@H](N3CCOCC3)[C@@H]2Cc2ccccc2)nc1 | -1.587 |
| CCc1nc(C2CCCN(C(=O)c3ccc(Cl)cc3)C2)no1 (centres undefined) | 149.4 |
| CC1COCCN1C(=O)c1ccc(=O)n(Cc2ccccc2)n1 (centres undefined) | -2.389 |
| NC(=O)c1cccc(CCNCc2cnc(-c3cccs3)s2)c1 | -4.854 |
| O=C(Cc1ccccc1)N1CCC2(CC1)CC(Nc1cnccn1)CO2 (centres undefined) | 117.3 |
| CSc1ncc(C(=O)N2CCC(O)(CN3CCOCC3)C(C)(C)C2)cn1 (centres undefined) | -3.216 |
| Cc1ccc(C(=O)NC2CC2)c(-n2cnnn2)c1C | 120.6 |
| O=C(Cc1ccc2c(c1)OCCO2)N1CCCC(n2ccnc2)C1 (centres undefined) | 5.657 |
| Cc1cc(N(C)C)nc(C2CCNC2)n1.Cl.Cl (centres undefined) | 120.8 |
| CN(C)c1nccc(N2CCO[C@H]3CN(CC4CCOCC4)C[C@H]32)n1 | 11.02 |
| CCN(Cc1nonc1C)C(=O)c1cnccn1 | -6.24 |
| CCOc1ccccc1C(=O)N1CCn2c(nnc2C(F)(F)F)C1 | -4.293 |
| CC(C)C(=O)N1CCC2(CCN2CC2CC2)C1.O=C(O)C(F)(F)F (centres undefined) | -2.181 |
| COCc1cccc(C(=O)N2CCCN(C(=O)OCC(C)C)CC2)c1 | 8.994 |

| Structure (SMILES) | Percent Effect [%] |
| --- | --- |
| Oc1cc(CNCCCN2CCCC2)nc2ccc(F)cc12 | 15.84 |
| Cc1ccc(CC(=O)N2CCC(Nc3ccc(C)nn3)CC2)cn1 | 105.9 |
| COc1ccccc1C1(O)CCCN(C(=O)c2ccnn2C(C)C)C1 (centres undefined) | 100.6 |
| Cc1noc(C)c1CN1CCc2cnn(C)c2C1COCC1CC1.O=C(O)C(F)(F)F.O=C(O)C(F)(F)F (centres undefined) | -11.43 |
| Cc1cc(C)n(CCN(C)c2ccc(-c3nc(C4CC4)no3)cn2)n1 | -7.447 |
| COC(=O)c1sccc1S(=O)(=O)NCCC(O)c1ccco1 (centres undefined) | -8.026 |
| CNC(=O)NC(=O)CCSc1ccccc1C | -14.48 |
| CCO[C@@H]1CCN(C(=O)N(C)C)[C@@H]1Cc1cnn(C)c1 | 6.075 |
| Cc1nn(-c2ccccc2)c(C)c1-c1ccnc(N2CCCOCC2)n1 | 7.099 |
| COc1ccc2c(c1)OCC(CNC(=O)CCc1c(C)n[nH]c1C)C2 (centres undefined) | 2.391 |
| CCCC(CNc1cc(C(C)C)nc2ccnn12)N(C)C (centres undefined) | -7.916 |
| Cc1cc(C)c(CNC(=O)N2CCCC2c2ccccc2)c(=O)[nH]1 (centres undefined) | 10.36 |
| COc1nn(C)cc1C(=O)NCC(OC)c1ccccc1C (centres undefined) | 0.6487 |
| O=C(CCc1cscn1)N1CCCC(c2ccn[nH]2)C1 (centres undefined) | -4.951 |
| Cc1ccc2nc(CN(Cc3ccc(C)o3)C(C)C)cc(=O)n2c1 | -6.244 |
| CCc1nc(CNc2cc(Cl)ccc2OCC2CCCO2)no1 (centres undefined) | -12.87 |
| Cc1nc2c(C#N)cnn2c(C)c1CCC(=O)N(C)C(C)C(C)C (centres undefined) | 7.938 |
| COc1ccc(CN2CC(O)CN(C(=O)CC(C)C)CC2=O)cc1 (centres undefined) | 135.2 |
| O=C(N[C@@H]1CC[C@@H](N2CCCC2)[C@@H]1O)c1cc2cccc(F)c2[nH]1 | 98.49 |
| c1ccc2c(Cc3nnc([C@H]4CCN(CC5CC5)C4)o3)c[nH]c2c1 | -3.432 |

| Structure (SMILES) | Percent Effect [%] |
| --- | --- |
| CNC(=O)c1cc(NC(=O)Nc2cnn(CC(C)C)c2)ccc1F | 106.8 |
| O=C(c1nc(=O)[nH]c2ccccc12)N1CCCC(CC2CC2)(C(=O)O)C1 (centres undefined) | -2.768 |
| C[C@@H]1C[C@H]2CN(C(=O)C3=CCCCC3)C[C@H]2O1 | 0.662 |
| O=C1COC[C@H]([C@H](O)c2ccc(NC(=O)c3cccnc3)cc2)N1 | -8.221 |
| O=C(O)Cn1ccc(=O)c2cc(Cl)ccc21 | 96.7 |
| CCC(Nc1ncccn1)c1ccc(OC)cc1 (centres undefined) | 2.346 |
| COc1ccc(Cl)cc1NCC(=O)NCCc1ccccn1 | 3.443 |
| COCC(=O)N1CCC2(CC1)NC(=O)c1ccccc12.Cl | -6.733 |
| c1cc(-c2noc(CN3CCc4c(ncn4C4CC4)C3)n2)cs1 | 0.1339 |
| O=C(NC1CCC1)[C@H]1C[C@@H]2[C@@H](C1)OCCN2CC1CC1.O=C(O)C(F)(F)F | -6.466 |
| O=C(CC(F)(F)F)N1C[C@H]2CN(CC3CC3)C(=O)[C@H]2C1 | -26.88 |
| Cc1nc(CN2CCC(Oc3ccc(F)cc3C)(C(=O)O)CC2)co1 | -0.386 |
| CC(=O)N1CCN(Cc2cccc3c2sc2ccccc23)CC(O)C1 (centres undefined) | -0.8612 |
| Cc1n[nH]c(C2CN(C(=O)c3cnc[nH]3)CCO2)n1 (centres undefined) | -6.3 |
| Cc1ncsc1CCN(C)C1CCN(c2ncnc3[nH]cnc23)CC1 | 13.21 |
| COCCN1C[C@H]2[C@@H](C1)N(Cc1ccc(C)o1)CC[C@H]2OC | 6.788 |
| CCN1CC(O)CN(C(=O)c2ccc(SC)cc2)CC1=O (centres undefined) | 105.2 |
| CNc1cc2c(nn1)CCN(C(=O)c1cccc3c1OCCO3)C2 | 94.51 |
| CN(C)C(=O)Cc1nc(CN2CCCC2Cn2cccn2)cs1 (centres undefined) | -60.87 |

From ChEMBL document CHEMBL3988442, “University of Dundee, Small-Polar-MMV Screening Library” (2021)
